In test [1] the target is Rap guanine nucleotide exchange factor 3 (Homo sapiens) (UniProt O95398). Nature of the test: Confirmatory qHTS for agonist of cAMP-regulated guanine nucleotide exchange factor 3 (EPAC1) (AID 1645881).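 For activation: EPAC1 catalysed release of BODIPY-GDP from Rap1B seen as fluorescence loss; 100% = effect of cAMP agonist control.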 Note: nearly all actives have a fitted effect of over 75% in size. Note: potency is the fitted concentration of half-maximal effect. A general note: In qHTS, concentration-response curves come from the screen itself.
Chain of Rap guanine nucleotide exchange factor 3 (Homo sapiens) (O95398 whole entry, looked up): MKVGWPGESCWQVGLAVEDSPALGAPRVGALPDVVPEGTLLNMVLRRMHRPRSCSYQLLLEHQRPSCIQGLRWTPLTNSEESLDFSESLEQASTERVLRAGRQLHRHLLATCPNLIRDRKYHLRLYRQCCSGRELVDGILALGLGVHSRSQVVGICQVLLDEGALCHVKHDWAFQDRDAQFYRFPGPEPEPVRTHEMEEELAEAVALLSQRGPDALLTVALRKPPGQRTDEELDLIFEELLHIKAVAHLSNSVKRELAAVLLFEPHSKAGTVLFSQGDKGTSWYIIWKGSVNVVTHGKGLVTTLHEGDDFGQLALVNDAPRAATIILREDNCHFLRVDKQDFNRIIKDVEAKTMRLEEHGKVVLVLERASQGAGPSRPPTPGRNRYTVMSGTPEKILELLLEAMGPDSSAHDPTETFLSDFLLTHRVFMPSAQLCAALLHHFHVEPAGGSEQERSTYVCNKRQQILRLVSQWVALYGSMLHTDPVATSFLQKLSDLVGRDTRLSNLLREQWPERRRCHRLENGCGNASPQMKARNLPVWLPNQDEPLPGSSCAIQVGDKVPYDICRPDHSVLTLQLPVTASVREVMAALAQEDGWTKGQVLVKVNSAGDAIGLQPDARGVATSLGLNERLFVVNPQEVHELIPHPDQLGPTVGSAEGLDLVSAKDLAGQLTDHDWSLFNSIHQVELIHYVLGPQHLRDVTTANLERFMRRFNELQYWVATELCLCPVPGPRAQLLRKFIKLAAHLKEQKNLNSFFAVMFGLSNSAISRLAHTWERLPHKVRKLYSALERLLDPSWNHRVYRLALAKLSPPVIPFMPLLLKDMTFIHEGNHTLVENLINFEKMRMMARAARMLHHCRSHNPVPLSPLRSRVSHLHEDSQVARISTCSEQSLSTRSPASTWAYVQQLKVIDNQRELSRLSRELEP
Test [2] concerns the target Rap guanine nucleotide exchange factor 4 (Homo sapiens) (UniProt Q8WZA2). As to the kind of experiment: Confirmatory qHTS for agonist of cAMP-regulated guanine nucleotide exchange factor 4 (EPAC2) (AID 1645884). For activation: % is set by controls: 0 for no effect and ±100 for the full control effect.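 Note: nucleotide exchange releases bodipy-GDP from Rap1 and this lowers its fluorescence; nearly all actives have a fitted effect of over 65% in size.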 Note: potency is the fitted concentration of half-maximal effect.
In test [3] the target is Rap guanine nucleotide exchange factor 3 (Homo sapiens) (UniProt O95398). Nature of the test: Counterscreen qHTS for agonist of cAMP-regulated guanine nucleotide exchange factor 3 (EPAC1) (AID 1645889). Note: % of control where 0% means no effect; nearly all actives have a fitted effect of over 40% in size. The procedure, abridged: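 Measured: fluorescence of BODIPY-GDP bound to Rap1B, which falls as exchange proceeds. Conditions include 50 uM competing GDP, 5 and 30 min reads, and a later cAMP challenge for antagonist detection.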
(In general: Counterscreens check selectivity or assay interference.)

Test [4] deals with Flap endonuclease 1 (Homo sapiens) (UniProt P39748). As to the kind of experiment: qHTS Assay for the Inhibitors of FEN1: Confirmatory Assay for Cherry-picked Compounds (AID 720498). Note: potency is the fitted concentration of half-maximal effect; nearly all actives have a fitted effect of over 60% in size. To be noted: FEN1 flap cleavage, TAMRA/BHQ2 fluorogenic DNA substrate. The procedure, abridged: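 FEN1 at 10 nM was preincubated with compound for 15 min at room temperature, then 50 nM (final) double-flap DNA substrate was added. TAMRA fluorescence released from the BHQ-2-quenched flap was read at 0 and 15 min (ex 525/em 598 nm).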
Chain of Flap endonuclease 1 (Homo sapiens) (P39748 whole entry, looked up): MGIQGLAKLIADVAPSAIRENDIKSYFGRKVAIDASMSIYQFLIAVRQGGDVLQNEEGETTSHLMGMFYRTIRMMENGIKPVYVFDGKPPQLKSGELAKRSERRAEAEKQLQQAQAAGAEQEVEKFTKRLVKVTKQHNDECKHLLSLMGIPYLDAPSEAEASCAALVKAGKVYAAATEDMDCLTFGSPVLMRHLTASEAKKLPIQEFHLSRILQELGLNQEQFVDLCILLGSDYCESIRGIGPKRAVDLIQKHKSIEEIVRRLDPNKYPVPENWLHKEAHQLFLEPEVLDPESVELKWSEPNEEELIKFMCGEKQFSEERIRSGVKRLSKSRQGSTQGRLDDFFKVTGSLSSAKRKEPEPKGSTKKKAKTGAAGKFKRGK

A short description of test [5]: AP1 Signaling Pathway (AID 357; active = well fitted curve in either direction with a large enough effect, not every such curve was filed as active;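 note: ME-180 reporter cells stimulated with EGF at its EC50 level; % is set by controls: 0 for no effect and ±100 for the full control effect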). The settings on record: ME-180 (cervical carcinoma) AP-1-bla reporter, EGF-induced, beta-lactamase ratio, 5 h; at 7.69 µM (top of the series) unless noted. In outline: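 Titration-series screen for positive or negative modulators of EC50 EGF-induced signaling in ME-180 cells carrying an AP-1-driven beta-lactamase reporter. After 5 hours at 37 degrees Celsius, CCF4 460nm/530nm emission ratio gave %Activity; AC50 values derived.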

Test [6] is described as follows: Stat Signaling Pathway (AID 446; active = well fitted curve in either direction with a large enough effect, not every such curve was filed as active;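 note: ME-180 cervical cancer cells given 40 pM IL-6 alongside compound; SIE-controlled beta-lactamase reporter measured as 460/530 nm FRET emission ratio; % is set by controls: 0 for no effect and ±100 for the full control effect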). In outline: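 IL-6/STAT signaling read in ME-180 cells via an SIE beta-lactamase reporter. Stimulus was 40 pM IL-6 (its AC50) for 5 hrs, so both activation and inhibition register.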
For test [7], the target named is Glucocorticoid receptor (Homo sapiens) (UniProt P04150). Nature of the test: GR-GFP Redistribution (AID 450;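 active = compounds whose dose series gives a full or clear partial fitted curve of increased nuclear translocation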; note: potency is the fitted concentration of half-maximal effect). To be noted: U2OS GR-GFP nuclear translocation, laser cytometry, 2 h.
Chain of Glucocorticoid receptor (Homo sapiens) (P04150 whole entry, looked up): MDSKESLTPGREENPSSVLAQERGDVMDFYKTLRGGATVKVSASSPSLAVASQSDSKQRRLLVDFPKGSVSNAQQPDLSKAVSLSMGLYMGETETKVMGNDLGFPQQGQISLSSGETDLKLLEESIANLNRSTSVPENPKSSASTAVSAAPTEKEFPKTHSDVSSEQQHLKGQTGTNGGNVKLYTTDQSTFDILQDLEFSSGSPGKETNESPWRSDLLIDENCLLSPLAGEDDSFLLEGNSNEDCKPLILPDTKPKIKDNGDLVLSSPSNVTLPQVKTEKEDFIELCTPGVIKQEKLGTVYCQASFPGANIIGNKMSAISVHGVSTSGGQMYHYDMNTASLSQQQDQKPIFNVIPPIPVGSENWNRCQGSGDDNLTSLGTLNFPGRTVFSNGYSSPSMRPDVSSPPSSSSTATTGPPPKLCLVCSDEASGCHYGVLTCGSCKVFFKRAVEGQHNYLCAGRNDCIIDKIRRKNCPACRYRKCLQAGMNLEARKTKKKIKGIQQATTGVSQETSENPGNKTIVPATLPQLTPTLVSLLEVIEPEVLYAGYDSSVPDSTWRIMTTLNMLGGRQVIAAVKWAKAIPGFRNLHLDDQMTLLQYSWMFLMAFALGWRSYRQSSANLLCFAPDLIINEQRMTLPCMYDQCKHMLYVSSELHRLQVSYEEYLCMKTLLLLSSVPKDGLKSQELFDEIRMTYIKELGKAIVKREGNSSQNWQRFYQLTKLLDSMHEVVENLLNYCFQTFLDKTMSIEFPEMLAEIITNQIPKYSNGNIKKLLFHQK
Test [8] addresses DNA dC->dU-editing enzyme APOBEC-3G (Homo sapiens) (UniProt Q9HC16). As to the kind of experiment: qHTS for inhibitors of Vif-A3G interactions: Validation (AID 588379). Note: 0% is about no effect. In outline:
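HeLa cells stably expressing Vif and A3G-eYFP, 700 cells/well, incubated overnight at 37 deg C, then exposed to compound overnight at 37 deg C. Inhibition of Vif-mediated degradation read as increased yellow fluorescence (Ex 488/Em 500-530) by laser-scanning cytometry.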

Test [9] has as its target Tumor susceptibility gene 101 protein (Homo sapiens) (UniProt Q99816). As to the kind of experiment: qHTS Assay for Iinhibitors of HIV-1 Budding by Blocking the Interaction of PTAP/TSG101: Hit Validation (AID 651600). Note: potency is the fitted concentration of half-maximal effect; nearly all actives have a fitted effect of over 70% in size. The procedure, abridged: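 Compounds are added to the Tsg101 binding domain (10 uM final) in pH 7.5 HEPES buffer. FITC-PTAP peptide follows at 50 nM final. After 20 min at r.t., polarized FITC emission is measured.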

The values that follow come from PubChem BioAssay (NCATS).

Structures are written as SMILES. Unmarked numbers belong to inactive results. Results filed as inconclusive are left out. This is one part of the list. The source made the active and inactive calls. Unless noted, calls come from the whole dose curve; as a rule, active = well fitted curve in the direction sought with a large enough effect; inconclusive = small, poorly fitted or top-dose-only effect, or another doubt; inactive = no such curve, though single readings can be large; an effect the other way counts as inactive or inconclusive.

Chain of Rap guanine nucleotide exchange factor 4 (Homo sapiens) (Q8WZA2 whole entry, looked up): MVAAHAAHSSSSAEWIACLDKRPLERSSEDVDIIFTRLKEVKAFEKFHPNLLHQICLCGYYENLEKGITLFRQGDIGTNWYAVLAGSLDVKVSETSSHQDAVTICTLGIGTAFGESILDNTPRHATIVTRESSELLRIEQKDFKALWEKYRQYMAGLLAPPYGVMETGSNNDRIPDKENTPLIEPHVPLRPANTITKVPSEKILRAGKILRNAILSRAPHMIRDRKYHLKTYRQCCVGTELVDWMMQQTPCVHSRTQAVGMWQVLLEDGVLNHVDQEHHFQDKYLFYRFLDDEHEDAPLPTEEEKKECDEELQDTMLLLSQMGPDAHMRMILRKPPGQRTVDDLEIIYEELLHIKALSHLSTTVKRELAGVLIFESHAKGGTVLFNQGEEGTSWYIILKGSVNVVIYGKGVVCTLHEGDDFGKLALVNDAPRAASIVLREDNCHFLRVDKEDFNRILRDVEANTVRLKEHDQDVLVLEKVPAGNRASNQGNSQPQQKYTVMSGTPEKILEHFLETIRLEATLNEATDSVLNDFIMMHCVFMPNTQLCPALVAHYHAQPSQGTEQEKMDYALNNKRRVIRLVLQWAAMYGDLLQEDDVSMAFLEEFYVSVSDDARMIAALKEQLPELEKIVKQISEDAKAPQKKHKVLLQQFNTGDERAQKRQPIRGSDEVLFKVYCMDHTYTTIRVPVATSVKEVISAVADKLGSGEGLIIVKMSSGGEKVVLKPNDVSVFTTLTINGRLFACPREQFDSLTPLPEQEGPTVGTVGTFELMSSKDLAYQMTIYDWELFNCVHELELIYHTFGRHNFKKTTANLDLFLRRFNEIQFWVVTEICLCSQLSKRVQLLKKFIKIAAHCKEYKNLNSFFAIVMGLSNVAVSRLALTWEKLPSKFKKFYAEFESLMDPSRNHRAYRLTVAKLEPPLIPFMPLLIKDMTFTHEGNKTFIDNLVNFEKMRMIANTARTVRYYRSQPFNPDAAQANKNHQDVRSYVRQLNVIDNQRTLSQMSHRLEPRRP
Chain of Tumor susceptibility gene 101 protein (Homo sapiens) (Q99816 whole entry, looked up, the tested form may be a part): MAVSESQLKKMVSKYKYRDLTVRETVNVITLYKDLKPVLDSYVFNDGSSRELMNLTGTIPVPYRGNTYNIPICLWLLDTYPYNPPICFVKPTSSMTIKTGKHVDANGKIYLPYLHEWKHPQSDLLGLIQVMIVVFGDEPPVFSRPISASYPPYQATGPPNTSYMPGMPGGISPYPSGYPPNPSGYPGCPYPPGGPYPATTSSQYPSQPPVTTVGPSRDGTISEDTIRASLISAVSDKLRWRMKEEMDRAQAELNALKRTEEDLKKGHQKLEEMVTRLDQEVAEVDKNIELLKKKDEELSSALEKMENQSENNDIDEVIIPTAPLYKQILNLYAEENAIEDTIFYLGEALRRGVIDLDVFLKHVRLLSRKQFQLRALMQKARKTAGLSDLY
Chain of DNA dC->dU-editing enzyme APOBEC-3G (Homo sapiens) (Q9HC16 whole entry, looked up): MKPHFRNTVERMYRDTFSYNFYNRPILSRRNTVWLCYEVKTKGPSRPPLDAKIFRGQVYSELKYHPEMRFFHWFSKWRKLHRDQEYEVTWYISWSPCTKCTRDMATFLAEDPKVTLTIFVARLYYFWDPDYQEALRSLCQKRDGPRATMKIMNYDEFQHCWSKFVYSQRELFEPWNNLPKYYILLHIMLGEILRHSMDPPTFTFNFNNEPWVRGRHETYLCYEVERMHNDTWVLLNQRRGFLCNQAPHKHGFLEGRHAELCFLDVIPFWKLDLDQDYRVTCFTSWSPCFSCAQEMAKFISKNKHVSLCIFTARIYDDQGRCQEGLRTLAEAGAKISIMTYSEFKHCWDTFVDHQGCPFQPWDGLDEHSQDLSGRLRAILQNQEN

Turning to `CCCCC[C@@H](C)N1C[C@H](COCc2ccccc2)Oc2cc(N3CC[C@H](N(C)C)C3)ccc2S1(=O)=O`, the Potency entry in test [1], in test [2] and in test [3] was “inactive” in each case.

In the case of `O=C(CSc1nnc(SCc2ccc(Cl)cc2)s1)N/N=C/c1ccc(C(=O)O)cc1`, the Potency entry in test [1], in test [2] and in [3] was “inactive” each time.

For `Cc1ccc(C)c(-c2csc(N)c2C(=O)OC(C)C)c1`, in test [1], the Potency entry is “inactive”. The activation in test [2] is 7.03% [at 17.1 µM, percent relative to cAMP agonist control]; in [3], 30% [at 30.8 µM].

In the case of `CCOC(=O)c1c(NC(=O)C2C3C=CC(C3)C2C(=O)O)sc2c1CCC(CC)C2` (stereo unspecified), the Potency result in [1], in [2] and in [3] was “inactive” in each case.

On to `CN(CC(=O)Nc1ccccc1Cl)C(=O)c1ccc(-c2cccc(C(F)(F)F)c2)o1`, for which the Potency entry in [1], in test [2] and in test [3] was “inactive” throughout.

For the compound `CCCOP(=O)(OCCC)C(Nc1cccc(C(F)(F)F)c1)c1ccc(C)cc1` (stereo unspecified), the Potency result in test [1], in test [2] and in test [3] was “inactive” throughout.

Turning to `COc1ccc(CN(C)C(=O)c2ccc(OCC(=O)Nc3cccc(C(F)(F)F)c3)c(OC)c2)c(OC)c1`, the Potency entry in test [1], in [2] and in test [3] was “inactive” throughout.

As for `CCCN(CC(=O)Nc1ccccc1C)C(=O)c1oc2ccc(OCC)cc2c1C`, the Potency result in test [1], in test [2] and in test [3] was “inactive” each time.

On to `CCN1/C(=C\c2ccc3ccccc3[n+]2CC)Sc2cc(C)ccc21`, for which the Potency in [4] is 21.3 µM (active). For the same compound, the Potency result in test [1] and in test [2] was “inactive” in each case.

Regarding `CCOc1ccc(C(=O)CCN2CCCCCC2)cc1`, the Potency result in test [1], in test [2] and in test [3] was “inactive” each time.

On to `CCCCC[C@H](C)N1C[C@@H](COCc2ccccc2)Oc2cc(N3CC[C@H](N(C)C)C3)ccc2S1(=O)=O`, for which the Potency result in test [1], in test [2] and in test [3] was “inactive” each time.

As to `CC(C)CCNC(=O)C(CC(C)C)N(Cc1ccc2c(c1)OCO2)C(=O)c1snc(C(N)=O)c1N` (stereo unspecified), the Potency result in [1], in test [2] and in test [3] was “inactive” throughout.

Regarding `CC(Nc1ccc(Cl)cc1)c1cc(Cl)ccc1O` (stereo unspecified), the Potency result in [1], in [2] and in test [3] was “inactive” in each case.

On to `COc1ccccc1-c1nc2ccccc2n(CC(C)C)c1=O`, for which the Potency result in test [1], in test [2] and in test [3] was “inactive” in each case.

Consider `CCCCOc1ccc(C(=O)N/N=C/c2cn[nH]c2-c2ccc(OC)c(OC)c2)cc1`, for which the Potency entry in [1], in [2] and in test [3] was “inactive” throughout.

As for `O=C(Nc1ncccc1O)c1c(O)c2ccccc2[nH]c1=O`, the Potency entry in [1] and in [3] was “inactive” in each case. Besides, in test [2], the Potency is 100 µM (active).

For `COC(=O)C1CCN(c2nc3ccccc3nc2C(C#N)C(=O)NCCc2ccccc2)CC1` (stereo unspecified), the activity change, negative = inhibition in test [5] is -19.5% [at 17.2 µM]. In test [6], the compound was classed as inactive. In test [7], the Potency is > 20.6 µM. For the same compound, the Potency result in test [1], in test [2] and in test [3] was “inactive” each time.

With `Cc1cccc(Cn2c(C)nc3c(N)c(C)c(C)cc32)c1`, the Potency entry in [1], in test [2] and in [3] was “inactive” throughout.

For the compound `CCOC(=O)c1c(C)[nH]c(C)c1C(=O)COC(=O)c1cc(OC)cc(OC)c1`, the Potency entry in [1], in [2] and in test [3] was “inactive” throughout.

Regarding `COC1/C=C/OC2(C)Oc3c(C)c(O)c4c(O)c(c(/C=N/N5CCN(C)CC5)c(O)c4c3C2=O)NC(=O)/C(C)=C/C=C/C(C)C(O)C(C)C(O)C(C)C(OC(C)=O)C1C` (stereo unspecified), in test [8], the compound was called inactive. The Potency entry in [1] and in test [2] was “inactive” in each case.

With `Cc1ccc(S(=O)(=O)c2nc(-c3ccco3)oc2SC(C)C)cc1`, in [1], the Potency entry was “inactive”. For the same compound, the activation in [2] is 4.44% [at 17.1 µM, percent relative to cAMP agonist control]; in test [3] it was 16.5% [at 30.8 µM].

Regarding `COc1cc(C(=O)N(C)CCOc2ccccc2)ccc1OCC(=O)Nc1cccc(C(F)(F)F)c1`, the Potency result in test [1], in test [2] and in test [3] was “inactive” throughout.

Take `Cc1nn(C)cc1N1C(=O)c2cccc3c(N)ccc(c23)C1=O`: the Potency in test [9] was 6.51 µM (active); in test [1], 112 µM (active); in test [2], 100 µM (active).

On to `COc1ccc(CCC(=O)N(C)CC(=O)Nc2ccc(Cl)c(C(F)(F)F)c2)cc1`, for which the Potency result in test [1], in test [2] and in test [3] was “inactive” in each case.

Turning to `C=CCN(C(=O)Cn1ncc2c1-c1cc(C)ccc1OC2)c1ccccc1`, the Potency entry in [1], in [2] and in test [3] was “inactive” throughout.

With `Cc1ccc(S(=O)(=O)N2CCOCC2)cc1NC(=O)COC(=O)CCOc1ccc(C(C)(C)C)cc1`, the Potency result in [1], in test [2] and in test [3] was “inactive” each time.

On to `CN1C(=O)/C(=C2/C=Cc3ccccc3N2CCCS(=O)(=O)O)SC1=S`, for which the Potency result in [1], in test [2] and in test [3] was “inactive” in each case.

Turning to `COc1ccccc1NS(=O)(=O)c1ccc2ccccc2c1`, the Potency entry in test [1] is “inactive”. The activation is 0% [at 17.1 µM, percent relative to cAMP agonist control] in [2] and 16.4% [at 30.8 µM] in test [3].

`CC(NC(=O)COC(=O)C1CCN(c2ccc(C(F)(F)F)cn2)CC1)c1ccc(Br)cc1` (stereo unspecified): the Potency result in test [1], in test [2] and in test [3] was “inactive” in each case.

On to `CCCCN(C=O)c1c(CC)nc2c(OCc3ccc(C(F)(F)F)cc3)cccn12`, for which the Potency result in test [1], in [2] and in test [3] was “inactive” each time.

As for `COc1ccc(C(=O)c2ccccc2Cl)cc1OC`, the Potency entry in test [1], in test [2] and in test [3] was “inactive” each time.
